About 350 (32%) of roughly 1,100 compounds were called active. Not all results are given here. Measured potencies and affinities stand elsewhere. Unmarked numbers belong to inactive results. No rule for the calls is given here.

A short description of the experiment: viability loss in CEM21 cells – cell-based, CellTiter-Glo luminescence, cherry-picked, cytotoxicity control for viral fusion inhibitor project, dose response (AID 652042). The conditions noted are these: CellTiter-Glo ATP luminescence, 24 h; series mostly up to 35 µM.
Consider `COc1ccc(Cl)cc1NC(=O)Nc1cnccn1`, for which the activity change, negative = cytotoxicity result is “inactive”.
Consider `COc1ccc(OCC(=O)Nc2cc(-c3nn(C)c(=O)c4ccccc34)ccc2OC)cc1`, for which the activity change, negative = cytotoxicity result is “inactive”.
With `COC(=O)[C@@]1(Cc2ccccc2)[C@H]2C(=O)N(Cc3ccccc3)C(=O)[C@H]2[C@H]2CN=C(SCc3ccc(C#N)cc3)N21`, the activity change, negative = cytotoxicity result is “inactive”.
For `O=C(CN1C(=O)c2ccccc2S1(=O)=O)c1ccc2c(c1)OCCCO2`, the activity change, negative = cytotoxicity entry was “inactive”.
Regarding `CCc1ccc(-c2nc(CN3CCC(C(=O)NCCc4ccc(OC)c(OC)c4)CC3)c(C)o2)cc1`, the activity change, negative = cytotoxicity entry was “inactive”.
In the case of `Cc1oc(-c2ccccc2F)nc1CN1CCC(C(=O)NCCC2=CCCCC2)CC1`, the activity change, negative = cytotoxicity entry was “inactive”.
For `CN1CC(c2ccccc2)C2(COc3ccccc3C2=O)C12C(=O)Nc1ccccc12` (configuration not stated) the value was “inactive”.
In the case of `COc1ccccc1S(=O)(=O)n1cc(Cc2ccccc2)c(N)n1`, the activity change, negative = cytotoxicity entry was “inactive”.
As to `CCOC(=O)c1c(CSc2ccccc2)oc2cc(Br)c(O)c(CN(C)C)c12`, the activity change, negative = cytotoxicity result was “inactive”.
With `CC(=O)C1=C(C)NC(=S)NC1c1ccccc1` (configuration not stated), the activity change, negative = cytotoxicity result was “inactive”.
As for `c1ccc2c(c1)ncn2CCCCOc1ccc2c(c1)CCC2`, the activity change, negative = cytotoxicity was 1.14% [at 8 µM].
As to `C[C@H]1CNC(=O)c2c(C(=O)N3CCN(c4ccccc4)CC3)ncn21`, the activity change, negative = cytotoxicity entry is “inactive”.
As for `CC1CCN(C(=O)c2ncn3c2C(=O)NC[C@@H]3C)CC1`, the activity change, negative = cytotoxicity result is “inactive”.
For the compound `Cn1c(CN2CCCCC2)nc2cc(NC(=O)c3ccc(Cl)cc3)ccc21`, the activity change, negative = cytotoxicity entry is “inactive”.
For `Cc1ccc(NS(=O)(=O)c2cc(C(=O)N(C)C3CCN(C)CC3)ccc2Cl)cc1Cl` the value was “inactive”; for `COc1ccc2[nH]c(=O)c(CN(Cc3nnnn3Cc3ccccc3)CC3CCCO3)cc2c1` (configuration not stated), “inactive”.
On to `COc1ccc(OCC(=O)Nc2ccccc2N2CCCCC2)cc1`, for which the activity change, negative = cytotoxicity entry was “inactive”.
Turning to `CCC(C)(C)NC(=O)C(c1ccccc1F)N(Cc1ccco1)C(=O)c1csnn1` (configuration not stated), the activity change, negative = cytotoxicity entry was “inactive”.
Then `CO[C@@H]1CN(C)C(=O)c2cc(NC(=O)Nc3ccc(Cl)cc3)ccc2OC[C@H](C)N(C)C[C@H]1C`, with “inactive”; and `CC[C@@]1(C(=O)OC)N[C@H](CN(C)C(=O)Nc2ccc(F)cc2)[C@@H]2C(=O)N(Cc3ccccc3)C(=O)[C@@H]21`, with “inactive”; and `Cc1nc2sc(C(c3ccco3)N3CCC(Cc4ccccc4)CC3)c(O)n2n1` (configuration not stated), with “inactive”.
With `CN(C)C(=O)C[C@@H]1C[C@H]2c3cc(NS(=O)(=O)c4ccc(F)cc4)ccc3O[C@H]2[C@H](CO)O1`, the activity change, negative = cytotoxicity result was “inactive”.
`Clc1ccc(-c2csc3ncnc(NCCN4CCOCC4)c23)cc1`: the activity change, negative = cytotoxicity result is “inactive”.
With `O=C(CN1CCN(Cc2ccc(Cl)cc2)C1=O)NCCCN1CCN(c2ccc(F)cc2)CC1`, the activity change, negative = cytotoxicity result is “inactive”.
On to `CC(C)CN(C(=O)c1ccc(S(=O)(=O)N2CCCCC2)cc1)C1CCS(=O)(=O)C1` (configuration not stated), for which the activity change, negative = cytotoxicity result was “inactive”.
Turning to `CC[C@@]12C(=O)N(c3ccc(C)cc3)C(=O)N1[C@H](c1ccc(Br)cc1)[C@@H]1C(=O)N(C(C)(C)C)C(=O)[C@@H]12`, the activity change, negative = cytotoxicity entry was “inactive”.
`O=c1[nH]c(=O)n([C@H]2C[C@H](O)[C@@H](CO)O2)cc1F`: the activity change, negative = cytotoxicity entry was “inactive”.
For `CC(C)(COC(=O)C(c1ccccc1)c1ccccc1)CN1CCOCC1` the value was “inactive”; for `CCOc1ccc(C(=O)C2CCN(CC(=O)Nc3ccccc3N3CCOCC3)CC2)cc1`, “inactive”.
As for `COc1ccc(C(O)(C2CCCCC2)C(CN2CCOCC2)c2ccccc2)cc1` (configuration not stated), the activity change, negative = cytotoxicity result is “inactive”.
Consider `CCOc1ccc(OCc2cccc(C(=O)N3CCOCC3)c2)cc1`, for which the activity change, negative = cytotoxicity entry is “inactive”.
As for `CCCNC(=O)c1ccccc1NC(=O)c1ccccc1N(C)S(=O)(=O)c1ccccc1`, the activity change, negative = cytotoxicity result is “inactive”.
Then `Cc1[nH]nc2ncc(C(=O)c3ccccc3O)cc12`, with “inactive”; and `O=C(CCC(=O)N1CCN(S(=O)(=O)c2ccc3ccccc3c2)CC1)Nc1cc(Cl)cc(Cl)c1`, with “inactive”.
Turning to `CCN1CCN(S(=O)(=O)c2ccc(Cl)c(C(=O)Nc3ccccc3N3CCCC3)c2)CC1`, the activity change, negative = cytotoxicity result is “inactive”.
Regarding `CCCCCCc1nc2ccccc2c(=O)n1NC(=O)c1c(O)c2c(n(CC(C)C)c1=O)CCCC2`, the activity change, negative = cytotoxicity result is “inactive”.
Then `CC[C@@]12C(=O)N(c3cccc(Br)c3)C(=O)N1[C@H](c1ccc(OC)cc1)[C@@H]1C(=O)N(C(C)(C)C)C(=O)[C@@H]12`, with “inactive”; and `CN(Cc1ccc(Cl)cc1Cl)C(=O)c1cccc(S(=O)(=O)N2CCN(c3ccccc3)CC2)c1`, with “inactive”.
Turning to `Cc1ccc(C)c(-n2cc(CNCCCn3cccn3)c(-c3ccccc3)n2)c1`, the activity change, negative = cytotoxicity entry was “inactive”.
For `O=C1NCCN(Cc2cccc(Oc3ccccc3)c2)C1CC(=O)N1CCCCC1` (configuration not stated), the activity change, negative = cytotoxicity result was “inactive”.
As to `Cc1cc(Cl)c(S(=O)(=O)N2CCSCC2)cc1OCC(=O)NC1CCCCC1`, the activity change, negative = cytotoxicity entry is “inactive”.
Regarding `Cc1cc(Cl)c(S(=O)(=O)N2CCCC2)cc1OCC(=O)NC1CCCCC1`, the activity change, negative = cytotoxicity result is “inactive”.
Regarding `CN(C)CCn1c(=O)n(-c2cccc(Cl)c2)c(=O)c2c3c(sc21)CCCCC3`, the activity change, negative = cytotoxicity result is “inactive”.
Then `CCC(C)NS(=O)(=O)c1ccc(S(=O)(=O)N2CCCC3(CCCCC3)C2)cc1` (configuration not stated), with “inactive”; and `O=C(COC(=O)c1ncc(Cl)c(Cl)c1Cl)NCc1cccs1`, with “inactive”.
`Cc1nc2ccccc2c2c1CC(C(C)(Cl)Br)O2` (configuration not stated): the activity change, negative = cytotoxicity entry was “inactive”.
For `COc1cc2oc(=O)cc(-c3ccc(-c4ccc(CO)cc4)cc3)c2c(OC)c1OC` the value was “inactive”.

These data come from PubChem BioAssay AID652042 (Broad Institute, 2013).
